Rows were chosen to be rich in hits. Some 6.8% of all compounds tested hit in one or more screens of this group.
KB-3-1 tox = qHTS assay for MDR1-selective chemotherapeutics: Primary screen using the parental adenocarcinoma cell KB-3-1. KB-3-1 viability, CellTiter-Glo ATP luminescence, 72 h. 1.4% of 400,000 active. AID 1347075, 2019. Potency, µM (titrated, usually from 46.1 µM), actives largely listed as cytotoxic; also: nearly all actives have a fitted effect of over 60% in size
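Using CellTiter-Glo luminescence, growth of non-resistant KB-3-1 adenocarcinoma cells is assessed 72 h after pin-tool compound addition at 37 °C. Normalized responses across the concentration series yield fitted curves.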
TSG101-PTAP inh = qHTS Assay for Iinhibitors of HIV-1 Budding by Blocking the Interaction of PTAP/TSG101 | Tumor susceptibility gene 101 protein (Homo sapiens), Q99816 | Fluorescence polarization, FITC-PTAP peptide / Tsg101 binding | Potency, µM (series often up to 115 µM), most hits filed as inhibitors | 340,000 tested, under 10 active | AID 493005, 2010; active = well fitted inhibition curve with a large enough effect in the main read-out, with a control signal flat, not every such curve was filed as active; inconclusive = small, poorly fitted or top-dose-only effect, or effect the other way, or a change in a side signal; inactive = no such curve, though single readings can be large or run the other way
Target sequence (Q99816 whole entry, looked up): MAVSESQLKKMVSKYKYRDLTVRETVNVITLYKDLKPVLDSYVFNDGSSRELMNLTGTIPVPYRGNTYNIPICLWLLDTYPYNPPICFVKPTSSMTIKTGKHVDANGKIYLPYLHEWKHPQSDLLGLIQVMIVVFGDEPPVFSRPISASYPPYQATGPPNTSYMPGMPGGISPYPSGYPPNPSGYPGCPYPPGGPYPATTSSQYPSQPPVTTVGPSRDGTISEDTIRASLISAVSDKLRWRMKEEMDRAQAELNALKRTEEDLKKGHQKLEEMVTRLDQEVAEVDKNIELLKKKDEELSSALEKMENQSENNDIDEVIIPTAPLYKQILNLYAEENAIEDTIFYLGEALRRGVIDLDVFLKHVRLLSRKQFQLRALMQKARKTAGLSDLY
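Steps: Tsg101 binding domain dispensed (10 uM final), compounds pinned in DMSO, FITC-labeled PTAP-motif peptide added (50 nM final); after 20 min binding at room temperature, polarization measured.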
MCF10A rereplic = A quantitative high throughput screen for small molecules that induce DNA re-replication in MCF 10a normal breast cells. MCF 10A DNA re-replication, Hoechst nuclear intensity, 48 h. AID 624296, 2012. 2.9% of 350,000 active. Potency, µM (doses to about 46.1 µM), actives largely listed as activators; also: nearly all actives have a fitted effect of over 50% in size
PINK1 expr mod = A Quantitative High throughput Screen to Identify Chemical Modulators of PINK1 Expression | PINK1 immunofluorescence, high-content cytometry, 24 h | Potency, µM (titrated, usually from 76.6 µM), most hits filed as activators | 0.2% of 410,000 active | AID 624263, 2012; active = well fitted activation curve with a large enough effect; inconclusive = small, poorly fitted or top-dose-only effect; cell line not stated here; also: nearly all actives have a fitted effect of over 65% in size
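Measures PINK1 amount and localization on or inside mitochondria by immunofluorescence. Stable cells get compounds at 5 concentrations for 24 hours before fixation and staining; CCCP controls included.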
KB-V1 MDR tox = qHTS assay for MDR1-selective chemotherapeutics: Primary screen using the drug-selected MDR subline cells KB-V1 | KB-V1 MDR cells viability, CellTiter-Glo, 72 h | Potency, µM (top dose mostly 46.1 µM), most hits filed as cytotoxic | 3.4% of 400,000 active | AID 1347076, 2019; also: nearly all actives have a fitted effect of over 60% in size
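Cytotoxicity toward P-gp-expressing KB-V1 cells was determined as loss of CellTiter-Glo luminescence after 72 h at 37 degrees C. Compounds were tested in quantitative HTS format across a concentration range, with curves fitted to normalized data.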
SW480 rerep = A quantitative high throughput screen for small molecules that induce DNA re-replication in SW480 colon adenocarcinoma cells | SW480 DNA re-replication, Hoechst DNA content imaging, 48 h | Potency, µM (titrated, usually from 46.1 µM), usual class: activators | 1.8% of 340,000 active | AID 624297, 2012; also: nearly all actives have a fitted effect of over 55% in size
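Readout is total intensity of Hoechst-stained nuclei, excited at 405 nm and collected at 500-530 nm. Compound treatment lasted 48 hr at 37 C in 5% CO2 before staining.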
A number is an active result; – = inactive; ? = inconclusive; · = not tested or not shown. Unless noted, calls follow the shape of the dose curve; as a rule, active = well fitted curve in the direction sought with a large enough effect; inconclusive = small, poorly fitted or top-dose-only effect, or another doubt; inactive = no such curve, though single readings can be large; an effect the other way counts as inactive or inconclusive.

SMILES | KB-3-1 tox | TSG101-PTAP inh | MCF10A rereplic | PINK1 expr mod | KB-V1 MDR tox | SW480 rerep
O=C(Nc1ccncc1)c1sc2ccccc2c1Cl | – | – | – | – | 8.2µM | –
O=C(NC(=S)Nc1ccccc1N1CCCC1)c1ccc(-c2cccc([N+](=O)[O-])c2)o1 | ? | – | – | – | 16.4µM | 20.6µM
CCOC(=O)c1ccc(NC2=CC(=O)C(=O)c3ccccc32)cc1 | ? | – | 13µM | – | ? | ?
CN(C)c1cc(-c2ccccc2)nc(N)n1 | 21µM | – | ? | – | ? | ?
O[C@@H]1[C@@H](O)C=C2CCN3Cc4cc5c(cc4[C@H]1C23)OCO5 (stereo partly drawn) | 8.2µM | – | – | – | 5.2µM | ?
Cc1cc(C)c2c(C)c(C(=O)N3CCC(c4nc5ccccc5s4)CC3)oc2c1 | – | · | · | – | – | ·
c1ccc2c(-c3nc4ccccc4[nH]3)cccc2c1 | 21µM | · | · | – | 4.6µM | ·
COc1cc(/C=C2\N=C(c3ccccc3)NNC2=O)cc(OC)c1OC | 4.6µM | – | 1.8µM | – | 4.1µM | 5.8µM
O=S(=O)(c1ccccc1)c1cnc(-c2cccnc2)nc1-c1ccc(Cl)c(Cl)c1 | – | – | – | – | 6.51µM | –
COc1cccc(-c2nc3cc4c(cc3cc2CN(C(=O)c2cccs2)C2CC2)CCC4)c1OC | · | · | · | – | · | ·
COC1C(O)C(CO)OC1n1c(Br)nc2c(=O)[nH]c(N)nc21 (stereo not drawn) | · | · | · | – | · | ·
Cc1ccccc1SCC(=O)NNC(=O)c1ccncc1 | – | – | – | – | – | –
CCOc1ccc(NC(=O)CC2C(=O)N(c3ccc(F)cc3)C(=O)N2CCc2sccc2C)cc1 (stereo not drawn) | – | · | · | – | ? | ·
Cc1nn2c(COc3ccc(NC(=O)c4ccccc4Cl)cc3)nnc2c2ccccc12 | ? | – | 2.91µM | – | ? | 8.2µM
Cc1ccc(CNc2nc(C)c(-c3ccn(CCN4CCOCC4)n3)s2)o1 | · | · | · | – | · | ·
CC(=O)C1=C(C)NC(SCC(=O)c2ccc(Cl)c(Cl)c2)=C(C#N)C1c1ccco1 (stereo not drawn) | – | – | – | · | ? | 12µM
O=S(=O)(c1cccs1)N1CCN(CC(O)COc2cc(Cl)ccc2Cl)CC1 (stereo not drawn) | ? | – | ? | – | 8.2µM | –
Cc1ccc(NC(=O)N2CCC(CN3CCCCC3)CC2)c(Cl)c1 | – | · | · | – | – | ·
COc1cc(C2C3=C(COC3=O)Oc3cc4c(cc32)OCO4)ccc1OC(C)=O (stereo not drawn) | 0.82µM | – | ? | – | 2.1µM | 3.7µM
COc1ccc(C(=O)N/N=C/c2ccccc2OC(=O)c2ccccc2)cc1 | 18.4µM | – | ? | – | 13µM | ?
Cc1nc(NC(=O)CSc2nc3cccnc3n2Cc2ccccc2)sc1C | – | – | 23µM | – | ? | –
COc1cc(NC(=O)Cn2ccn(-c3cc(C)cc(C)c3)c(=O)c2=O)cc(OC)c1 | – | · | · | – | – | ·
Cc1cc(C)n2c(Br)c(CSc3nc4ccccc4o3)nc2n1 | – | – | – | – | 21µM | –
Cc1cc(Cl)ccc1OCC(=O)N(Cc1sccc1C)C1CCS(=O)(=O)C1 (stereo not drawn) | · | · | · | – | · | ·
O=C(/C=C/c1ccccc1)NC(NC(=S)Nc1cccc(Cl)c1)C(Cl)(Cl)Cl (stereo not drawn) | ? | – | 7.3µM | ? | ? | ?
SMILES | KB-3-1 tox | TSG101-PTAP inh | MCF10A rereplic | PINK1 expr mod | KB-V1 MDR tox | SW480 rerep
COc1ccc(C2=NN(C3=NN=C(N)Cc4ncnn43)C(O)(C(F)(F)F)C2)cc1 (stereo not drawn) | – | – | 0.58µM | – | ? | –
COc1cc2nc(C#N)nc(N)c2cc1OC | · | · | · | – | · | ·
Cc1ccc(-c2noc(C3CCN(C(=O)Nc4ccc(C#N)cc4)CC3)n2)o1 | ? | – | – | – | 2.6µM | –
CC1CCN(S(=O)(=O)c2ccc(NC(=O)CN3CCCC3)cc2)CC1 | – | – | 9.2µM | – | – | –
COc1ccc(-n2cc(-c3ccc(OC)c(OC)c3)[nH]c2=S)cc1 | – | – | – | – | – | ?
COc1ccc(C2=Nn3c(nnc3-c3ccncc3)SC2)cc1OC | ? | – | ? | – | – | 16.4µM
CCN1C(=O)N[C@@H](c2ccccc2)C1=O | · | · | – | · | · | –
COc1ccc(CCC(=O)NC2CC(=O)N(c3ccc(F)cc3)C2)cc1 (stereo not drawn) | · | · | · | – | · | ·
CC(CSc1nnnn1-c1ccccc1)Cn1c(N2CCCC2)nc2c1c(=O)[nH]c(=O)n2C (stereo not drawn) | – | – | – | – | 2.31µM | –
CCn1c2ccccc2c2cc(Nc3cc(C)nc4ncnn34)ccc21 | 0.231µM | – | ? | – | ? | ?
Nc1ccn([C@@H]2O[C@H](CO)[C@H](O)C2(F)F)c(=O)n1 | · | · | – | · | · | ?
CCC1CSC(Nc2ccc(C(=O)/C=C/c3ccc(Br)cc3)cc2)=N1 (stereo not drawn) | – | – | 16µM | – | ? | ?
Cc1ccc(OCCn2cc(C(=S)N3CCCC3)c3ccccc32)cc1C | 5.8µM | – | ? | – | 5.2µM | ?
COc1ccc(-c2cnc3c(NC(C)=O)cc(-c4cc(F)ccc4OC)cn23)cc1OC | ? | · | · | – | ? | ·
COC(=O)c1c(C)oc2ccc(N(C(=O)c3ccncc3)S(=O)(=O)c3cc(C)c(C)cc3C)cc12 | · | · | · | – | · | ·
COc1ccc(OC)c(C(C(=O)NC2CCCCC2)N(C(=O)c2snc(C(N)=O)c2N)c2ccccc2OC)c1 (stereo not drawn) | – | – | – | – | – | –
O=C(CCCn1c(=O)c2cccn2c2ccccc21)Nc1cc(C(F)(F)F)ccc1Cl | · | · | · | – | · | ·
N#C/C(=C\c1c[nH]c2ccccc12)C(=O)Nc1ncc(Cc2ccc(Cl)cc2Cl)s1 | – | – | 3.26µM | – | ? | ?
Cc1nn(C)c(C)c1CNC(=O)/C=C/c1ccccc1F | – | – | – | – | 18µM | –
O=C1C(=O)C(c2cc(O)c(O)c(O)c2)Oc2cc(O)cc(O)c21 (stereo not drawn) | ? | · | · | – | – | ·

Compound activity as filed in PubChem BioAssay.
